Inconclusive results are not listed. Activity calls are given as the source filed them. The call rests on the fitted dose curve; in most records, active means well fitted curve in the direction sought with a large enough effect; inconclusive means small, poorly fitted or top-dose-only effect, or another doubt; inactive means no such curve, though single readings can be large; an effect the other way counts as inactive or inconclusive. Where a SMILES comes first, the peptide text is derived from it.
Assays:
[1] = test system: HACAT; test: qHTS assay to identify novel small-molecules to repurpose for Merkel cell carcinoma treatment (AID 1296009); settings: MCC and control cell lines, CellTiter-Glo viability, 72 h; at 44.8 µM (top of the series) unless noted; further: nearly all actives have a fitted effect of over 60% in size
Procedure, shortened: (§1)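 Cells were incubated with compound for 72 hr at 37 degree celsius before CellTiter-Glo addition. Luminescence was normalized with no-cell wells as full cytotoxicity and DMSO as baseline.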

[2] = test system: C33A; test: Primary qHTS to identify gynecologic anti-cancer compounds using libraries of approved drugs and bioactive compounds (AID 1345084); settings: Gynecologic cancer cell panel viability, ATPlite luminescence, 48 h; series mostly up to 57.5 µM; further: nearly all actives have a fitted effect of over 55% in size; further: potency means the concentration at half of the fitted maximal effect; on activity change, negative = cytotoxicity: on the % scale 0 is the no-effect control and ±100 the full control effect
Procedure, shortened: (§2)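 Cells, 1,000 per well, were allowed to settle for 16 h at 37 C before compound addition. Five concentrations were tested for 48 h, and viability was read by ATPlite luminescence after 15 min at room temperature.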

[3] = test system: CASKI; test: as above; settings: Gynecologic cancer cell panel viability, ATPlite luminescence, 48 h; series mostly up to 57.5 µM
Procedure, shortened: as §2

[4] = test system: Es-2; test: as above; settings: Gynecologic cancer cell panel viability, ATPlite luminescence, 48 h; series mostly up to 57.5 µM
Procedure, shortened: as §2

[5] = test system: HeLa; test: as above; settings: Gynecologic cancer cell panel viability, ATPlite luminescence, 48 h; series mostly up to 57.5 µM
Procedure, shortened: as §2

[6] = test system: Hek293T; test: as above; settings: Gynecologic cancer cell panel viability, ATPlite luminescence, 48 h, control line for the selectivity index; series mostly up to 57.5 µM
Procedure, shortened: as §2

[7] = test system: JEG-3; test: as above; settings: Gynecologic cancer cell panel viability, ATPlite luminescence, 48 h; series mostly up to 57.5 µM
Procedure, shortened: as §2

[8] = test system: HEK293T; test: qHTS assay to identify novel small-molecules to repurpose for Merkel cell carcinoma treatment (AID 1296009); settings: MCC and control cell lines, CellTiter-Glo viability, 72 h; at 44.8 µM (top of the series) unless noted; further: nearly all actives have a fitted effect of over 60% in size
Procedure, shortened: as §1

[9] = test system: CAOV3; test: Primary qHTS to identify gynecologic anti-cancer compounds using libraries of approved drugs and bioactive compounds (AID 1345084); settings: Gynecologic cancer cell panel viability, ATPlite luminescence, 48 h; series mostly up to 57.5 µM; further: nearly all actives have a fitted effect of over 55% in size; further: potency means the concentration at half of the fitted maximal effect; on activity change, negative = cytotoxicity: on the % scale 0 is the no-effect control and ±100 the full control effect
Procedure, shortened: as §2

[10] = test system: NIH3T3; test: qHTS assay to identify novel small-molecules to repurpose for Merkel cell carcinoma treatment (AID 1296009); settings: MCC and control cell lines, CellTiter-Glo viability, 72 h; at 44.8 µM (top of the series) unless noted; further: nearly all actives have a fitted effect of over 60% in size
Procedure, shortened: as §1

C[C@H]1CCN2C[C@]34C[C@@]5(C(=O)Nc6c5ccc5c6OC=CC(C)(C)O5)C(C)(C)C3C[C@]12C(=O)N4C (stereo partly specified)
inactive: outcome [1] inactive [at 17.4 µM] | Potency [2] | outcome [3] | Potency [4] | Potency [5] | Potency [6] | Potency [7]

O=C1NC(=O)/C(=C/c2cccc(C(F)(F)F)c2)S1
inactive: outcome [8] | Potency [2] | Potency [9] | outcome [3] | Potency [4] | Potency [5] | Potency [6] | Potency [7]

Cn1nccc1-c1ccccc1Oc1ccc(S(=O)(=O)Nc2nccs2)cc1C#N
inactive: outcome [8] | Potency [2] | Potency [9] | outcome [3] | Potency [4] | Potency [5] | Potency [6] | Potency [7]

COC(=O)CCC1(C)C(C(C)(C)O)C(O)CC2(C)Oc3c(C)c4c(c(OC)c3CC21)C(=O)OC4 (stereo unspecified)
inactive: outcome [8] inactive [at 17.4 µM] | Potency [2] | Potency [9] | outcome [3] | Potency [4] | Potency [5] | Potency [6] | Potency [7]

COc1cc(/C=C/C(=O)O[C@@H]2O[C@H](CO)[C@@H](O)[C@H](O)[C@H]2O)ccc1O
inactive: outcome [8] | Potency [2] | Potency [9] | outcome [3] | Potency [4] | Potency [5] | Potency [6] | Potency [7]

CC(C)C1(O)NC(=O)C(CC2(O)c3ccccc3N3C(=O)C(C)(C)NC32)n2c1nc1ccccc1c2=O (stereo unspecified)
inactive: outcome [8] inactive [at 17.4 µM] | Potency [2] | Potency [9] | outcome [3] | Potency [4] | Potency [5] | Potency [6] | Potency [7]

Cc1ccccc1NC(=O)Nc1ccc(CN2C(=O)N([C@@H](CC(C)C)C(=O)N[C@@H](CC(=O)O)c3ccccc3)C(=O)C2(C)C)cc1
inactive: outcome [8] | Potency [2] | Potency [9] | outcome [3] | Potency [4] | Potency [5] | Potency [6] | Potency [7]

C=C1CCc2occ(C)c2[C@H]2[C@H]1[C@@]13O[C@@]1(C[C@@H](C)[C@H]3OC(C)=O)[C@H]1O[C@@]21C
inactive: outcome [8] | Potency [2] | Potency [9] | outcome [3] | Potency [4] | Potency [5] | Potency [6] | Potency [7]

CC(C)C1NC(=O)CNC(=O)C2CCCN2C(=O)C(Cc2c[nH]c3ccccc23)NC(=O)CNC(=O)C(Cc2ccc(O)cc2)NC(=O)CNC1=O (stereo unspecified) (cyclo(GVGYGWP); configuration not given here)
inactive: outcome [1] inactive [at 17.4 µM] | Potency [2] | outcome [3] | Potency [4] | Potency [5] | Potency [6] | Potency [7]

CC(CNS(=O)(=O)C(C)C)c1ccc(-c2ccc(C#N)cc2)cc1 (stereo unspecified)
inactive: outcome [1] | Potency [9] | Potency [5]

COc1ccc2c(c1)N1C(=O)C[C@@]34C=CC[N@+]5([O-])CC[C@H]2[C@H](CC3)[C@@]145
inactive: outcome [8] | Potency [2] | Potency [9] | outcome [3] | Potency [4] | Potency [5] | Potency [6] | Potency [7]

C[C@@H]1C(=O)O[C@H]2[C@H]1CC[C@@]1(C)C(=O)C=C[C@@](C)(O)[C@H]21
inactive: outcome [8] | Potency [2] | Potency [9] | outcome [3] | Potency [4] | Potency [5] | Potency [6] | Potency [7]

C/C=C(/C)C(=O)OC1C(OC(C)=O)C23C(O)OC4(CCC5C6(C)CCC(OC7OC(C(=O)O)C(O)C(OC8OC(CO)C(O)C(O)C8OC8OC(C)C(O)C(O)C8OC8OCC(O)C(O)C8O)C7OC7OC(CO)C(O)C(O)C7O)C(C)(C)C6CCC5(C)C4(C)CC2OC(C)=O)C3CC1(C)C (stereo unspecified)
inactive: outcome [8] inactive [at 9.27 µM] | activity change, negative = cytotoxicity [2] 8.72% [at 6.55 µM] | activity change, negative = cytotoxicity [9] 8.69% [at 6.55 µM] | activity change, negative = cytotoxicity [3] 1.53% [at 6.55 µM] | activity change, negative = cytotoxicity [4] 1.17% [at 6.55 µM] | activity change, negative = cytotoxicity [5] -3.79% [at 6.55 µM] | activity change, negative = cytotoxicity [6] -2.54% [at 6.55 µM] | activity change, negative = cytotoxicity [7] 2.12% [at 6.55 µM]

C[C@@H]1CC[C@]2(C(=O)O)CC[C@]3(C)C(=CCC4[C@@]5(C)C[C@@H](O)[C@@H](O)C(C)(C)C5CC[C@]43C)C2[C@]1(C)O (stereo partly specified)
inactive: outcome [8] inactive [at 17.4 µM] | Potency [2] | Potency [9] | outcome [3] | Potency [4] | Potency [5] | Potency [6] | Potency [7]

CC(=O)OC1CC2(C)C(CCC(C)C23Cc2c(O)cc4c(c2O3)CNC4=O)C(C)(C)C1O (stereo unspecified)
inactive: outcome [8] inactive [at 17.4 µM] | Potency [2] | Potency [9] | outcome [3] | Potency [4] | Potency [5] | Potency [6] | Potency [7]

COc1ccc(-c2ccn(CC[C@](C)(C(=O)NO)S(C)(=O)=O)c(=O)c2)c(F)c1
inactive: outcome [1]
active: Potency [9] 22.4 µM | Potency [4] 14.1 µM | Potency [7] 20 µM

COc1cc(Cc2cnc(N)nc2N)c(C(C)C)cc1OC
inactive: outcome [8] | Potency [2] | Potency [9] | outcome [3] | Potency [4] | Potency [5] | Potency [6] | Potency [7]

COc1cccc(OC)c1-c1nc(C(=O)N[C@@H](CC(C)C)C(=O)O)cn1-c1ccnc2cc(Cl)ccc12
inactive: outcome [10] | Potency [2] | Potency [9] | outcome [3] | Potency [4] | Potency [5] | Potency [6] | Potency [7]

C[C@@H]1C[C@@H](O)[C@@]23CO[C@]2(CO)CCC[C@@H]3[C@@]12C[C@@H](c1ccoc1)OC2=O
inactive: outcome [10] | Potency [2] | Potency [9] | outcome [3] | Potency [4] | Potency [5] | Potency [6] | Potency [7]
